Screening data (PubChem BioAssay)
Most compounds without a hit are left out; they make up all but 3.2% or so of the library.
FBA Mtb inh = Mtb fructose-bisphosphate aldolase inhibition; purified M. tuberculosis FBA, fluorescence read-out; P9WQA3; 2.3% of 360,000 active; inhibition, % at 1 µM
Target sequence (P9WQA3 whole entry, looked up): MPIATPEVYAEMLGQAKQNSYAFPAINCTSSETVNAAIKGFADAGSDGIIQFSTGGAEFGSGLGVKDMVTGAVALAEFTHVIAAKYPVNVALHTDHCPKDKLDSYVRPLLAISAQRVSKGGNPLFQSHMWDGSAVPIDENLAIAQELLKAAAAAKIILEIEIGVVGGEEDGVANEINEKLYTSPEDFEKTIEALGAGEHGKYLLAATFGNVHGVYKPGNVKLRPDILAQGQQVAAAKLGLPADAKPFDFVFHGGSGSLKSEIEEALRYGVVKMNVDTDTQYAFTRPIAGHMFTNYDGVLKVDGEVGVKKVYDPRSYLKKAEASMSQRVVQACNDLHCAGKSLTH
GDH-TPI counter-1 = inhibits GDH-TPI coupling enzymes, artifact for Mtb FBA screen; GDH-TPI coupled enzyme counterscreen, NADH absorbance; inhibition, % at 4.8 µM; 1.2% of 360,000 active; in the data active = inhibition above about 30%
SSB-PriA inh = K. pneumoniae PriA-SSBct interaction inhibition; AlphaScreen SSBct-PriA binding, biotinylated peptide; inhibition, % at 33 µM; 0.6% of 430,000 active; in the data active = inhibition mostly above about 37%, no sharp cut-off; inactive = mostly below about 20%
Rv3671c protease = Rv3671c (M. tuberculosis) protease inhibition; P9WHR9; inhibition, % at 5.96 µM; 0.048% of 320,000 active; AID 2606; in the data active = inhibition above about 38%;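 also: extracellular domain of Rv3671c used as enzyme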
UGM FP inh = Mtb UDP-galactopyranose mutase inhibition | inhibition, % at 10 µM | 0.06% of 320,000 active | AID 504406 | purified UGM, fluorescence polarization probe displacement | P9WIQ1; in the data active = inhibition above about 10%, passing the limit was not always enough
Mtb betalactam = beta-lactam sensitization of Mtb H37Rv; M. tuberculosis H37Rv growth with meropenem, percent inhibition; inhibition, % at 25 µM; 0.27% of 330,000 active; call rule not given here;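 also: growth measured after seven days incubation then overnight dye step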
Mtb FBA inh conf = Mtb FBA inhibition, confirmed | 78% of 5,600 active | purified M. tuberculosis FBA, fluorescence read-out | inhibition, % at 1 µM | shares compounds with FBA Mtb inh
GDH-TPI counter-2 = inhibits GDH-TPI coupling enzymes, flagging Mtb FBA hits; shares compounds with FBA Mtb inh; GDH-TPI coupled enzyme counterscreen, fluorescence; inhibition, % at 1 µM; 81% of 5,600 active; AID 652141; in the data active = inhibition above about 10%
Large screens that a line does not name were inactive (follow-up assays come after a bar, where shown). Rule as the data show it, unless noted: active = inhibition above about 27%; inactive = the rest.

O=C(NCC[C@H](O)c1ccco1)C(=O)Nc1ccc2c(c1)OCCO2	none (no result: FBA Mtb inh, GDH-TPI counter-1, Rv3671c protease, UGM FP inh, Mtb betalactam)
CN1C(=O)c2cc(NS(=O)(=O)c3ccccc3Br)ccc2Oc2ccccc21	none (no result: FBA Mtb inh, GDH-TPI counter-1, Rv3671c protease, UGM FP inh, Mtb betalactam)
O=C(Nc1ccc2c(c1)CN(C(=O)c1cccs1)CC2)c1ccc(-c2ccsc2)cc1	none (no result: FBA Mtb inh, GDH-TPI counter-1, Rv3671c protease, UGM FP inh, Mtb betalactam)
CC1CCCC/C1=N\Nc1ccc(S(N)(=O)=O)cc1[N+](=O)[O-] (stereo not drawn)	none (no result: SSB-PriA inh)
COc1ccc(C=NNC(=O)c2ccc3ccccc3c2)cc1OS(=O)(=O)c1ccc(NC(C)=O)cc1	none (no result: FBA Mtb inh, GDH-TPI counter-1, Rv3671c protease, UGM FP inh, Mtb betalactam)
Cc1[nH]n2c(=O)cc(C(C)(C)C)nc2c1-c1ccccc1	FBA Mtb inh 50 | Mtb FBA inh conf inactive | GDH-TPI counter-2 inactive
COc1ccc(OC)c(/C=N/NC(=O)C(O)c2ccccc2)c1 (stereo not drawn)	FBA Mtb inh 101 (no result: SSB-PriA inh) | Mtb FBA inh conf 82 | GDH-TPI counter-2 62
Cc1cc2nnc(SC(C)C)n2c2ccccc12	FBA Mtb inh 28 | Mtb FBA inh conf 130 | GDH-TPI counter-2 103
CCOc1ccc(NC(=O)CN(C)C(=O)c2cc(-c3ccco3)nc3ccccc23)cc1OCC	FBA Mtb inh 62 (no result: Rv3671c protease, UGM FP inh, Mtb betalactam) | Mtb FBA inh conf active | GDH-TPI counter-2 active
Cc1c(C(=O)Nc2nccs2)sc2nc(-c3cccs3)cc(C(F)(F)F)c12	none
O=C(Cn1c(-c2ccncc2)nc2ccccc21)Nc1ccc2c(c1)OCCO2	none (no result: FBA Mtb inh, GDH-TPI counter-1, Rv3671c protease, UGM FP inh, Mtb betalactam)
O=C(COc1ccc2ccc(=O)oc2c1)N1CCC(C(=O)O)(c2ccccc2)CC1	FBA Mtb inh 27 | Mtb FBA inh conf active | GDH-TPI counter-2 active
COc1ccccc1-c1oc2ccccc2c1C#CCCO	FBA Mtb inh 65 | Mtb FBA inh conf inactive | GDH-TPI counter-2 inactive
COc1cccc(NC(=O)CN(C)C(=O)c2cc(-c3ccco3)nc3ccccc23)c1	FBA Mtb inh 69 (no result: UGM FP inh) | Mtb FBA inh conf inactive | GDH-TPI counter-2 inactive
N#Cc1nc(-c2ccccc2Cl)oc1NCc1ccco1	none
O=C(c1cccn2c(=O)c3cc(Cl)ccc3nc12)N1CCC2(CC1)OCCO2	FBA Mtb inh 34 (no result: Mtb betalactam) | Mtb FBA inh conf 46 | GDH-TPI counter-2 39
CCOC(=O)Cc1cc(=O)n2[nH]c(C)c(-c3ccc(Cl)cc3)c2n1	FBA Mtb inh 62 | Mtb FBA inh conf 156 | GDH-TPI counter-2 110
COc1cc(O)c(C(CCN2CCCC2)c2ccc3c(c2)OCO3)c(OC)c1 (stereo not drawn)	none
Fc1ccc(F)c(C2=NNC(=Nc3ccccc3F)SC2)c1	none
Cn1cc(-c2cccc(C(F)(F)F)c2)cc(C#N)c1=O	FBA Mtb inh 46, SSB-PriA inh 53 | Mtb FBA inh conf 94 | GDH-TPI counter-2 62
Cc1nc2ccccc2c(=O)n1N=Cc1ccc(N(C)C)cc1	none (no result: FBA Mtb inh, GDH-TPI counter-1, Rv3671c protease, UGM FP inh, Mtb betalactam)
O=c1[nH]c(=O)n(Cc2ccc(F)cc2)c(O)c1C=NCCCn1ccnc1	none
OC[C@@H]1[C@@H](c2ccc(Cl)cc2)C(c2ccc(F)cc2)=NN1c1ccccc1	FBA Mtb inh 60 (no result: Rv3671c protease, UGM FP inh, Mtb betalactam) | Mtb FBA inh conf 150 | GDH-TPI counter-2 98
CC(=NNC(=O)COc1ccc(C(C)(C)C)cc1)c1cc2ccccc2o1	none (no result: FBA Mtb inh, GDH-TPI counter-1, Rv3671c protease, UGM FP inh, Mtb betalactam)
Cc1c(C)c2ccc(OCC(=O)N3CCOCC3)c(C)c2oc1=O	FBA Mtb inh 81 | Mtb FBA inh conf inactive | GDH-TPI counter-2 inactive
Cc1ccc(-c2cn3nc(C)c(C)nc3n2)cc1	FBA Mtb inh 34 | Mtb FBA inh conf inactive | GDH-TPI counter-2 inactive
COc1ccccc1CNC(=O)C(=O)Nc1cc(N2CCCS2(=O)=O)ccc1C	none (no result: FBA Mtb inh, GDH-TPI counter-1, Rv3671c protease, UGM FP inh, Mtb betalactam)
Cc1c(OCC(=O)N2CCN(c3ccccc3)CC2)ccc2c3c(c(=O)oc12)CCCC3	none
COc1ccc(OC)c(/C=N/NC(=O)CN2CCSCC2)c1	FBA Mtb inh 85 (no result: SSB-PriA inh) | Mtb FBA inh conf 77 | GDH-TPI counter-2 66
Cc1ccc(/C=C2\OC(=O)c3ccccc32)cc1	FBA Mtb inh 45 | Mtb FBA inh conf inactive | GDH-TPI counter-2 inactive
CN(Cc1cccc(F)c1)C(=O)C1CC(=O)N(c2ccc3c(c2)OCCO3)C1 (stereo not drawn)	FBA Mtb inh 35 | Mtb FBA inh conf active | GDH-TPI counter-2 active
Cc1[nH]n2c(=O)c3c(nc2c1-c1ccc(Cl)cc1)CCC3	none
